# In the supplement of paper PMC6555819:
# What was measured:
# Experiment in all cases: PBM binding z-score (relative to random genomic background probes); higher = stronger binding; sequences stand for … in GC…GCGATTGACAGCGTAGAATGAAGG
# [1] = tested on: FXR:RXRa (NR concentration 270 nM, RXRa partner concentration 90 nM)
# Procedure, shortened: (§1)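 Ligand-free nuclear receptor dimers were applied to custom Agilent 4×180K protein-binding microarrays whose double-stranded probes carried direct-repeat seeds, single-nucleotide variants, half-site ablations and random human genomic background sequences in 34-nt variable regions. Incubation lasted 1 h. Binding z-scores were computed against the random background probes from regression-normalized fluorescence.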
# [2] = tested on: LXRa:RXRa (NR concentration 270 nM, RXRa partner concentration 90 nM)
# Procedure, shortened: as §1
# [3] = tested on: LXRa homodimer (NR concentration 270 nM)
# Procedure, shortened: as §1
# [4] = tested on: LXRb:RXRa (NR concentration 270 nM, RXRa partner concentration 90 nM)
# Procedure, shortened: as §1
# [5] = tested on: LXRb homodimer (NR concentration 270 nM)
# Procedure, shortened: as §1
# [6] = tested on: PPARa:RXRa (NR concentration 270 nM, RXRa partner concentration 90 nM)
# Procedure, shortened: as §1
# [7] = tested on: PPARg:RXRa (NR concentration 180 nM, RXRa partner concentration 90 nM)
# Procedure, shortened: as §1
# [8] = tested on: PPARg:RXRa 270nM:90nM, anti-RXR (NR concentration 270 nM, RXRa partner concentration 90 nM)
# Procedure, shortened: as §1
# [9] = tested on: PPARg:RXRa 30nM:10nM, anti-RXR (NR concentration 30 nM, RXRa partner concentration 10 nM)
# Procedure, shortened: as §1
# [10] = tested on: PPARg:RXRa 90nM:30nM, anti-RXR (NR concentration 90 nM, RXRa partner concentration 30 nM)
# Procedure, shortened: as §1
Sequence,PBM binding z-score [1],PBM binding z-score [2],PBM binding z-score [3],PBM binding z-score [4],PBM binding z-score [5],PBM binding z-score [6],PBM binding z-score [7],PBM binding z-score [8],PBM binding z-score [9],PBM binding z-score [10]
CAAACTAGATCACAGAGGTCAAAGTCCGTGCGTA,4.82,5.45,6.08,5.22,2.14,5.26,4.26,4.86,2.01,4.09
CCTAGTTGGCCAGGAGGTCACACACCGGATATGA,4.04,3.22,1.73,3.53,0.178,4.15,2.42,2.91,0.806,2.2
AGATGTAGGTTAGCTGGGGTCATTCAGACTAGGC,4.46,5.57,2.58,4.53,1.17,4.85,5.03,4.61,2.17,3.72
AGAATGAGGGTATACGTAGATCAGGGAAGAAAGT,0.101,0.0157,-0.0552,-0.0551,-0.229,0.333,0.755,0.72,0.337,0.51
CTCGAATGGTCGTGCTCAGGTGAGTATACCAAAC,-0.179,-0.419,-0.51,-0.227,-0.231,-0.0651,-0.329,-0.395,-0.488,-0.372
CGTCCAAGGTCAGAGAGATCAGTGAATGCCGAGT,4.93,2.88,0.0283,2.25,0.0679,3.73,2.1,2.59,0.164,1.22
CTCGAAAGGTCGTGCTCGGGTGAGTATACCAAAC,5.24,3.9,-0.0589,3.32,-0.0126,4.83,2.25,3.88,1.18,2.3
CGAACTAGGTCACCGGAAGGTCAAAGTCCGCATG,6.15,5.95,4.65,5.17,0.515,6.04,9.75,7.7,5.33,7.57
CGTCCAAGGTCATAGGTGGTCAGTGAAGACAGAT,7.11,5.63,1.51,4,0.409,5.57,5.44,5.25,2.42,4.36
TCTTGTAGATCAACAGGACGTTAAGAAAGATCGA,0.291,0.413,-0.398,0.173,-0.226,0.653,0.338,1.62,2.86,2.27
GTACCAAGGTGAATAGGTCGATGATGAGTAGGCG,0.682,0.499,-0.251,0.484,-0.293,1.89,1.69,1.53,0.803,1.28
CGTCCAAGGTCAATGCTAGGTCATTGAAAGCATT,7.16,6.36,5.55,4.79,1.21,5.28,4.04,4.94,1.89,3.66
CAAACTAGGTCACGAAAGGCCAAAGTCGAATGAC,5.15,6.02,1.03,4.03,0.629,5.58,9.27,7.42,5.71,7.41
ACTATTAGTTGACTTAAGGCAACCGATACGACGC,0.413,0.299,0.175,0.537,1.03,0.139,0.967,0.607,0.511,0.394
ACTTACGGGTCAACGAGGTTATACCACGCGTATA,6.87,5.39,1.14,4.59,0.838,5.83,5.59,5.57,1.82,4.26
CCTGCTTGGTCAATGGTCAGCTAAAGCAGCTCGC,-0.266,-0.183,-0.536,-0.566,-0.491,-0.243,-0.553,0.82,-0.904,0.17
TCATAGAGGTAATACAGGTGAAAGTCGGCATCTA,0.717,1.43,-0.283,0.754,-0.377,1.85,0.997,1.86,3.1,2.46
CGTCACAGTTCAAGGTAACGTAACAGAAAGCAGC,2.2,1.91,0.443,1.52,0.237,2.46,1.29,1.19,0.243,0.61
ACTAGTTGGTCAGCTGTGGTCACACACAATTCGG,0.168,-0.0982,-0.159,-0.0787,-0.362,0.0515,0.536,0.0705,-0.147,-0.158
AGAACGAGGGCAATTAGTTGATAGCACGGGTGGC,0.559,0.389,-0.309,0.306,-0.23,1.64,1.31,0.81,-0.134,0.104
TAGCCTAGGTCAGATCGGGCCAGTATTCGCTATA,2.53,1.19,-0.155,0.7,-0.147,1.71,0.0951,0.687,-0.284,-0.025
CGCACTAGGTCAGAACAGGACAGTGAAGGATGAT,1.58,1.02,-0.057,0.629,-0.258,2.67,4.7,4.2,1.63,3.24
